Measured values as given in article PMC7862700, “An all-to-all approach to the identification of sequence-specific readers for epigenetic DNA modifications on cytosine”.

Columns and labels:
Assay in all cases: DAPPL (digital affinity profiling via proximity ligation, sequencing); 10 mM Tris-HCl pH 7.5, 50 mM NaCl, 1 mM DTT, 4% glycerol, room temperature, 30 min; GST-TFs on glutathione beads, 16-mer random dsDNA library, 0.1% formaldehyde crosslink after washing; high values mean tight binding
FLI1 = target: T1, FLI1 (Homo sapiens, UniProt Q01543 1-452); conditions: protein: recombinant; tags: N-terminal GST; dsDNA, one strand shown
T1 sequence: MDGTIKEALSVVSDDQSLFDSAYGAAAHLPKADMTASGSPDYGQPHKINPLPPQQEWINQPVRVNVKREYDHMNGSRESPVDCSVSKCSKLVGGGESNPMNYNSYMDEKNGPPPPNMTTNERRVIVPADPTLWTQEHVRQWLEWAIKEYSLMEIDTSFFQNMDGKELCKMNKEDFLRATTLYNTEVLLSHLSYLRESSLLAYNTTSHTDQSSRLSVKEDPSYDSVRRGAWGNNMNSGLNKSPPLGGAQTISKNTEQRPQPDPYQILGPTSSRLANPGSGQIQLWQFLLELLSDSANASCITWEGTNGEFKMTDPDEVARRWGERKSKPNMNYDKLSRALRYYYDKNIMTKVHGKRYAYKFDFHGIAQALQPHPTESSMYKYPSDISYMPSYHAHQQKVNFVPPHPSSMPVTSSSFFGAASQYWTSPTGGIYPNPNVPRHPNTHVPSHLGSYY
Method in brief: (§1)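 GST fusions of human transcription factors were expressed in yeast and captured with glutathione beads. Once given DNA barcodes and pooled alongside a tag-only sample, they were incubated for 30 min at room temperature with 200 nmole of a random double-stranded 16-mer DNA library in Tris/NaCl/DTT/glycerol buffer, then washed, crosslinked (0.1% formaldehyde), proximity-ligated, PCR-amplified and sequenced on an Illumina NextSeq500. The binding signal of each hexamer is its read frequency for a factor divided by its frequency for the tag-only sample.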

ELK1 = target: T2, ELK1 (Homo sapiens, UniProt P19419 1-428); conditions: protein: recombinant; tags: N-terminal GST; dsDNA, one strand shown
T2 sequence: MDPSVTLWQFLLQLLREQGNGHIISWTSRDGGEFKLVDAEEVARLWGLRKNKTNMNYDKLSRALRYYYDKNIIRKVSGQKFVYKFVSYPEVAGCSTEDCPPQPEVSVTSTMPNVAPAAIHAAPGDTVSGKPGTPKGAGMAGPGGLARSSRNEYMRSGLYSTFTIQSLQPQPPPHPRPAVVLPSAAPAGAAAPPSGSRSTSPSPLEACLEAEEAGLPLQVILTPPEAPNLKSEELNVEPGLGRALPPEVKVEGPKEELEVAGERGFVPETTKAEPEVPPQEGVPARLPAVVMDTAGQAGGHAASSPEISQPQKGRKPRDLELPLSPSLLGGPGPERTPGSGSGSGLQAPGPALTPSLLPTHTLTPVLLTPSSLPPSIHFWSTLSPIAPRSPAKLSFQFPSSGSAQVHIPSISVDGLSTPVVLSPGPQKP
Method in brief: as §1

GABPA = target: T3, GABPA (Homo sapiens, UniProt Q06546 1-454); conditions: protein: recombinant; tags: N-terminal GST; dsDNA, one strand shown
T3 sequence: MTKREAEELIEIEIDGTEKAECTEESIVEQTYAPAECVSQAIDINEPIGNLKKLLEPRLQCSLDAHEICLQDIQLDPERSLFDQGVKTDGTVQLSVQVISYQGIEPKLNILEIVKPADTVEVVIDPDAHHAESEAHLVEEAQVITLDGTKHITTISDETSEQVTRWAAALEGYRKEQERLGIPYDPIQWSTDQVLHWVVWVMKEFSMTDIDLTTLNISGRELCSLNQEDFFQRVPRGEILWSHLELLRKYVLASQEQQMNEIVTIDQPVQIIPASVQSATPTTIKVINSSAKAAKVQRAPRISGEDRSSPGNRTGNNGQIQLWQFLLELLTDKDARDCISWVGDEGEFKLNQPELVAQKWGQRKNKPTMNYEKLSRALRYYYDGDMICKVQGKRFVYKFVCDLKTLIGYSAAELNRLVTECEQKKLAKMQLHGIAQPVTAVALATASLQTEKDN
Method in brief: as §1

ERG = target: T4, ERG (Homo sapiens, UniProt P11308 1-479); conditions: protein: recombinant; tags: N-terminal GST; dsDNA, one strand shown
T4 sequence: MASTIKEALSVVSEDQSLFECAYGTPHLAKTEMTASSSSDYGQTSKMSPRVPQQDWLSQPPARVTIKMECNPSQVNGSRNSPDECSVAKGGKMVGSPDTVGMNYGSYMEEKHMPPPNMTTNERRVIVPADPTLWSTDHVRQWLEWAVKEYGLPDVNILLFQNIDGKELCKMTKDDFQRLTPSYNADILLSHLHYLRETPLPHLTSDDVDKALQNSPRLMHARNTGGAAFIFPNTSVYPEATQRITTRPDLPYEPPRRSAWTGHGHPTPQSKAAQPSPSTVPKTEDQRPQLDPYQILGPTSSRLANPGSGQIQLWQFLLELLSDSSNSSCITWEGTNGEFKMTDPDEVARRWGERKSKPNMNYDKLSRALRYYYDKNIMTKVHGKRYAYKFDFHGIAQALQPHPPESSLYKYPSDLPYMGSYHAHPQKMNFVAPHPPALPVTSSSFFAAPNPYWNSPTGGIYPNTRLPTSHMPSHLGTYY
Method in brief: as §1

ELF1 = ELF1 (Homo sapiens, UniProt P32519 1-619); conditions: protein: recombinant; tags: N-terminal GST; dsDNA, one strand shown
Method in brief: as §1

EHF = target: T5, EHF (Homo sapiens, UniProt Q9NZC4 1-300); conditions: protein: recombinant; tags: N-terminal GST; dsDNA, one strand shown
T5 sequence: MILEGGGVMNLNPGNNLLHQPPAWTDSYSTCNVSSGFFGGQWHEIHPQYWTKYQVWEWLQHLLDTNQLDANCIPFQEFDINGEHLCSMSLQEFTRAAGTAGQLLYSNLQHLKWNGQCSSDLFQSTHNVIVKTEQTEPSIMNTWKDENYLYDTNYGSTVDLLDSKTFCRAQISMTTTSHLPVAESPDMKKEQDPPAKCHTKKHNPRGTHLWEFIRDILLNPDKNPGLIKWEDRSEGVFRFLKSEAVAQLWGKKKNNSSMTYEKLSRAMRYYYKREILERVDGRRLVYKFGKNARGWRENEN
Method in brief: as §1

SPI1 = SPI1 (Homo sapiens, UniProt P17947 1-270); conditions: protein: recombinant; tags: N-terminal GST; dsDNA, one strand shown
Method in brief: as §1

SPIB = SPIB (Homo sapiens, UniProt Q01892 1-262); conditions: protein: recombinant; tags: N-terminal GST; dsDNA, one strand shown
Method in brief: as §1

ELK3 = target: T6, ELK3 (Homo sapiens, UniProt P41970 1-407); conditions: protein: recombinant; tags: N-terminal GST; dsDNA, one strand shown
T6 sequence: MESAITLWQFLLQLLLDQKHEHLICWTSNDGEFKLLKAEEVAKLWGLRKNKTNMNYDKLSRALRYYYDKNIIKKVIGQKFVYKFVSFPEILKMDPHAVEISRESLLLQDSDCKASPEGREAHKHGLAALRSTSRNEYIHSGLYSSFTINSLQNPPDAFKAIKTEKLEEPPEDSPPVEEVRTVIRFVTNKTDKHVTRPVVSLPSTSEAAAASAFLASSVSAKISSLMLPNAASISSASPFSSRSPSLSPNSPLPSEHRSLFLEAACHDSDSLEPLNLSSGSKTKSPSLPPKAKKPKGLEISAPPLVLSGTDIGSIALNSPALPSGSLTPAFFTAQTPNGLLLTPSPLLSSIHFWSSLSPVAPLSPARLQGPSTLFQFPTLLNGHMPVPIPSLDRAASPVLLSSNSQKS
Method in brief: as §1

FEV = target: T7, FEV (Homo sapiens, UniProt Q99581 1-238); conditions: protein: recombinant; tags: N-terminal GST; dsDNA, one strand shown
T7 sequence: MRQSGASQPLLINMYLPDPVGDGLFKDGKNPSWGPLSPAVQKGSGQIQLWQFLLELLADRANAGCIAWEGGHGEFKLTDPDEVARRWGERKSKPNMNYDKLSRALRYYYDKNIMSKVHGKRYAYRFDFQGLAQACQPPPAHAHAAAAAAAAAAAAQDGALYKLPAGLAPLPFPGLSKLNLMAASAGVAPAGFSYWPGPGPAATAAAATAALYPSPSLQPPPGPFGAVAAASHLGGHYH
Method in brief: as §1

ETV5 = ETV5 (Homo sapiens, UniProt P41161 1-510); conditions: protein: recombinant; tags: N-terminal GST; dsDNA, one strand shown
Method in brief: as §1

HSF1 = HSF1 (Homo sapiens, UniProt Q00613 1-529); conditions: protein: recombinant; tags: N-terminal GST; chain copies: 3; dsDNA, one strand shown
Method in brief: as §1

SPIC = target: T8, SPIC (Homo sapiens, UniProt Q8N5J4 1-248); conditions: protein: recombinant; tags: N-terminal GST; dsDNA, one strand shown
T8 sequence: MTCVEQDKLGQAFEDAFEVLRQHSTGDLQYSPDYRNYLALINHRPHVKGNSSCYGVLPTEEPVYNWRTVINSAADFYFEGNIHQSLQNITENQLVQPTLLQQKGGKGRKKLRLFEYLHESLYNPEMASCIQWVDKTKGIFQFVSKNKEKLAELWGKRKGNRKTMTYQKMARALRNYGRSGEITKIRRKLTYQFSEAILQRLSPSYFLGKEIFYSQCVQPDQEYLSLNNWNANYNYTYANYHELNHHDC
Method in brief: as §1

ELF4 = ELF4 (Homo sapiens, UniProt Q99607 1-663); conditions: protein: recombinant; tags: N-terminal GST; dsDNA, one strand shown
Method in brief: as §1

ELK4 = target: T9, ELK4 (Homo sapiens, UniProt P28324-2 1-405); conditions: protein: recombinant; tags: N-terminal GST; dsDNA, one strand shown
T9 sequence: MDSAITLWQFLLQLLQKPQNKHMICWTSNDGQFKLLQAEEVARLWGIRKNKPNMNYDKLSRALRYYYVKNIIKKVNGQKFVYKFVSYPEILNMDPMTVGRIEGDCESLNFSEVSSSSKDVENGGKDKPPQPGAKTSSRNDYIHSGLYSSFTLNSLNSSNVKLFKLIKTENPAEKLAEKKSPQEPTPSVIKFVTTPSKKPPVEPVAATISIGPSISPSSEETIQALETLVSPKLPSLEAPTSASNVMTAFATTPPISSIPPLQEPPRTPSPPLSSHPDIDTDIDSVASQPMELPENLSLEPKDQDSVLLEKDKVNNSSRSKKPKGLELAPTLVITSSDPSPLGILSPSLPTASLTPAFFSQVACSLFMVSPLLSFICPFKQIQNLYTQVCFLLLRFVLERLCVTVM
Method in brief: as §1

ETV2 = target: T10, ETV2 (Homo sapiens, UniProt O00321 1-342); conditions: protein: recombinant; tags: N-terminal GST; dsDNA, one strand shown
T10 sequence: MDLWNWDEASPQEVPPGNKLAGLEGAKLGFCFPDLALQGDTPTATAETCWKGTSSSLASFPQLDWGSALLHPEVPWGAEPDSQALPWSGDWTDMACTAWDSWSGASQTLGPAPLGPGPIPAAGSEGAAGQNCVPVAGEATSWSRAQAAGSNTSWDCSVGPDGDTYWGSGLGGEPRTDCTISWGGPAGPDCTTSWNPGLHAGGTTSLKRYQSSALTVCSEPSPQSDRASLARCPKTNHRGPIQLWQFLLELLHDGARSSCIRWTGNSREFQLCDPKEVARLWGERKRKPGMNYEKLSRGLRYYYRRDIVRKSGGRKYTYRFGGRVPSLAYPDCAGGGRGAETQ
Method in brief: as §1

ELF3 = target: T11, ELF3 (Homo sapiens, UniProt P78545 1-371); conditions: protein: recombinant; tags: N-terminal GST; dsDNA, one strand shown
T11 sequence: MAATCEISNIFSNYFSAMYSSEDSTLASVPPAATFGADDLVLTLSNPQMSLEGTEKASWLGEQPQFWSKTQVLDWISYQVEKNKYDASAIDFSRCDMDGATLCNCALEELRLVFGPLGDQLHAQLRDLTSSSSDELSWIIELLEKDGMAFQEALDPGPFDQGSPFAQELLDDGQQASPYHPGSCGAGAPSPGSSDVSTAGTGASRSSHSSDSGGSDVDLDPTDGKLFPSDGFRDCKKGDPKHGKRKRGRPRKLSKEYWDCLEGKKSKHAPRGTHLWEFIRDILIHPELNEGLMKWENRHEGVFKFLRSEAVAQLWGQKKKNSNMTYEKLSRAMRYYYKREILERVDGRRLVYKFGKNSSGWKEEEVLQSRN
Method in brief: as §1

CRX = CRX (Homo sapiens, UniProt O43186 1-299); conditions: protein: recombinant; tags: N-terminal GST; dsDNA, one strand shown
Method in brief: as §1

ETV1 = ETV1 (Homo sapiens, UniProt P50549 1-477); conditions: protein: recombinant; tags: N-terminal GST; dsDNA, one strand shown
Method in brief: as §1

SPIB, sequence (Q01892 whole entry): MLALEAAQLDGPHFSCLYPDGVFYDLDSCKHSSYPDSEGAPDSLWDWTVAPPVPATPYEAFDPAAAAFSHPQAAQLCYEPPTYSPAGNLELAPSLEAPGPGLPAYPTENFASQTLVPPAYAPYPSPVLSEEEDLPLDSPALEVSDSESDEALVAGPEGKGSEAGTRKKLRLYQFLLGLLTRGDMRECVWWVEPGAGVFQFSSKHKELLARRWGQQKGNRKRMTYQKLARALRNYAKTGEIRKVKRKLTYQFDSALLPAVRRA
ELF4, sequence (Q99607 whole entry): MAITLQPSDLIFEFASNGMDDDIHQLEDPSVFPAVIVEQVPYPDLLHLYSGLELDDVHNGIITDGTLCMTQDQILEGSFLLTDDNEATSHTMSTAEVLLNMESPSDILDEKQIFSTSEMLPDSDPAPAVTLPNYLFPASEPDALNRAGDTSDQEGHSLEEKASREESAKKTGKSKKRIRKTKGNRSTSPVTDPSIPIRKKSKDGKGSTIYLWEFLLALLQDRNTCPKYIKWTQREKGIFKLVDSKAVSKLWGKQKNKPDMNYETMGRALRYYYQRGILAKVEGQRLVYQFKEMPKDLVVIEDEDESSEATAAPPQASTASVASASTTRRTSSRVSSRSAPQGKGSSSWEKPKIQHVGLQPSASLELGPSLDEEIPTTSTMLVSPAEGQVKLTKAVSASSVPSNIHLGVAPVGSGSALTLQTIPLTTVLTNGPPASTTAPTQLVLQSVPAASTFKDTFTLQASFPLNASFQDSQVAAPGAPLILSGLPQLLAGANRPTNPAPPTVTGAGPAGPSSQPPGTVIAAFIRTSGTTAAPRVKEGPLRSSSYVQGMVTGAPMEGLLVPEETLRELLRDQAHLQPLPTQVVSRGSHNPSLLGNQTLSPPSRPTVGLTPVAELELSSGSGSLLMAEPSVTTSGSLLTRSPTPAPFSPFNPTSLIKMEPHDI
ELF1, sequence (P32519 whole entry): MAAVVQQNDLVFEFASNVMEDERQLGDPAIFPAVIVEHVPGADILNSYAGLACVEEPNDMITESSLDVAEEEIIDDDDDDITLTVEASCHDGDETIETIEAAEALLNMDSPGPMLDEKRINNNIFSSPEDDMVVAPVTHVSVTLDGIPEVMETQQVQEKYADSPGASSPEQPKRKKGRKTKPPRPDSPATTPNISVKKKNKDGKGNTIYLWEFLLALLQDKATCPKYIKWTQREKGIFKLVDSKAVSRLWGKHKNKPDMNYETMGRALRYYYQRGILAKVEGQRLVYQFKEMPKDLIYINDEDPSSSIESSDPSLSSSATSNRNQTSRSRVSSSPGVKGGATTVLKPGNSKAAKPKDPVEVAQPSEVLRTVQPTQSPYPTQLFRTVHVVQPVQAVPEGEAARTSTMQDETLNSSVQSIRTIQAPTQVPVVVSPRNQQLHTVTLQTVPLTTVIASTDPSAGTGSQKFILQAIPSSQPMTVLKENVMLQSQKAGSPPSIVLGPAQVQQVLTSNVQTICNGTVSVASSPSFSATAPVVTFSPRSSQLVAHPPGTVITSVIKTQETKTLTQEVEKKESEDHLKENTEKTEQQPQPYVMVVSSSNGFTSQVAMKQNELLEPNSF
ETV1, sequence (P50549 whole entry): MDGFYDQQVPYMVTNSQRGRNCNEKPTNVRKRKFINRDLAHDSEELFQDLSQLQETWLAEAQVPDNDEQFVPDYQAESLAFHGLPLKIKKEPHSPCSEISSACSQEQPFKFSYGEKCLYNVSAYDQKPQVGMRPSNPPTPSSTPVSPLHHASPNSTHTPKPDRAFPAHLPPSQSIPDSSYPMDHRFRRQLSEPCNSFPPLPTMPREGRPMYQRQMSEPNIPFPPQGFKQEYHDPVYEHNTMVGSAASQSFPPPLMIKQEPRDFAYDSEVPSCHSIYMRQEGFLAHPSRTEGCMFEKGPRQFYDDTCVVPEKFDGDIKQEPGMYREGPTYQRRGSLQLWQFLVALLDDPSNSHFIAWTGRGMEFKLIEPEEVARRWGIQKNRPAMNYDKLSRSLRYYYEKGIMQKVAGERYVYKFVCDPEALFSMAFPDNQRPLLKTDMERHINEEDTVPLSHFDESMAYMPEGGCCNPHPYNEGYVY
ETV5, sequence (P41161 whole entry): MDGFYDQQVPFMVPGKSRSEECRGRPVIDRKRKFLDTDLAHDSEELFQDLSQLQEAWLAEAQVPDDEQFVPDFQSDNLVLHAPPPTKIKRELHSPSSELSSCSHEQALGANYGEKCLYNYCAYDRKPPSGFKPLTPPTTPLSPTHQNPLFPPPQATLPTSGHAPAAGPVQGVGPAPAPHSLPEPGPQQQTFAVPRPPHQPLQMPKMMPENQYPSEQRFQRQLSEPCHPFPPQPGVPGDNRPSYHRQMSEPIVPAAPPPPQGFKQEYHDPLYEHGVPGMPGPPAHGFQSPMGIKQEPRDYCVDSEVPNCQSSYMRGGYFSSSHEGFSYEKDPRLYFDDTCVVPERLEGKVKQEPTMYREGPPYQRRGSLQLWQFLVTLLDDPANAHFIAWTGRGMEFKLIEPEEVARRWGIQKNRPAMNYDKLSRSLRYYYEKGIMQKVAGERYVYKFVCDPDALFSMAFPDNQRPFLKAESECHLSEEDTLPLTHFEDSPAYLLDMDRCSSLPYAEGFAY
CRX, sequence (O43186 whole entry): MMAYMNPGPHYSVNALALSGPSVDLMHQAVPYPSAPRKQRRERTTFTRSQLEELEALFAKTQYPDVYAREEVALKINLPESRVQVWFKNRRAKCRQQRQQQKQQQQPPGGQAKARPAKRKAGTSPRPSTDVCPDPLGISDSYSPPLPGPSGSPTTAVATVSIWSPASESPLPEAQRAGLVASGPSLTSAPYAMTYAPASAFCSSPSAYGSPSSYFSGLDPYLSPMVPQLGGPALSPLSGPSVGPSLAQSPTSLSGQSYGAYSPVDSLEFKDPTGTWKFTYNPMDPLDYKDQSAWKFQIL
HSF1, sequence (Q00613 whole entry): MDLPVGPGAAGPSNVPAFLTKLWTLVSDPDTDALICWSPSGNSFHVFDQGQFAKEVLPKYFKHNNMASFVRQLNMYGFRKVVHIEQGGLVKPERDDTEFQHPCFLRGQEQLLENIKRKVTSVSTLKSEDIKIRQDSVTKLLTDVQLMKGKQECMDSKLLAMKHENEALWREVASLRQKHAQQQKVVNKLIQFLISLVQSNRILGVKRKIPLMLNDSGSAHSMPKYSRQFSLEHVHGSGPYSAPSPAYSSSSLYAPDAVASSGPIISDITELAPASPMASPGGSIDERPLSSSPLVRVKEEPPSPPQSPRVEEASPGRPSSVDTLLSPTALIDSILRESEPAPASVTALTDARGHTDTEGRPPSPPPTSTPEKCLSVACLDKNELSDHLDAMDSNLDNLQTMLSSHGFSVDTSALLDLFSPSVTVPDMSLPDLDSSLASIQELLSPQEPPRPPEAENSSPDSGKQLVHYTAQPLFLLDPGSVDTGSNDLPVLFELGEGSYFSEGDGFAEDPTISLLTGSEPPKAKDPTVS

For ATTATG, the binding signal (FLI1) was 1.3 fold enrichment (6-mer frequency, TF over GST control), the binding signal (ELK1) was 1.18 fold enrichment (6-mer frequency, TF over GST control) and the binding signal (GABPA) was 1.16 fold enrichment (6-mer frequency, TF over GST control). The binding signal (ERG) was 1.2 fold enrichment (6-mer frequency, TF over GST control), the binding signal (ELF1) was 1.2 fold enrichment (6-mer frequency, TF over GST control) and the binding signal (EHF) was 1.25 fold enrichment (6-mer frequency, TF over GST control). For the same sequence, the binding signal (SPI1) was 1.25 fold enrichment (6-mer frequency, TF over GST control), the binding signal (SPIB) was 1.25 fold enrichment (6-mer frequency, TF over GST control) and the binding signal (ELK3) was 1.17 fold enrichment (6-mer frequency, TF over GST control). For the same sequence, the binding signal (FEV) was 1.13 fold enrichment (6-mer frequency, TF over GST control), the binding signal (ETV5) was 1.26 fold enrichment (6-mer frequency, TF over GST control) and the binding signal (HSF1) was 1.68 fold enrichment (6-mer frequency, TF over GST control). For the same sequence, the binding signal (SPIC) was 1.42 fold enrichment (6-mer frequency, TF over GST control), the binding signal (ELF4) was 1.22 fold enrichment (6-mer frequency, TF over GST control) and the binding signal (ELK4) was 1.11 fold enrichment (6-mer frequency, TF over GST control). For the same sequence, the binding signal (ETV2) was 1.03 fold enrichment (6-mer frequency, TF over GST control), the binding signal (ELF3) was 1.48 fold enrichment (6-mer frequency, TF over GST control) and the binding signal (CRX) was 2.58 fold enrichment (6-mer frequency, TF over GST control). For the same sequence, the binding signal (ETV1) was 1.21 fold enrichment (6-mer frequency, TF over GST control).
